Experimental data from the supplement of paper PMC6555819.

How the values were obtained:
Test in all cases: PBM binding z-score (relative to random genomic background probes); higher = stronger binding; sequences stand for … in GC…GCGATTGACAGCGTAGAATGAAGG
[1] = test system: PPARg:RXRa DBDmut IVT, anti-RXR (DBD mutation: RXRa K156A/R161A, NR concentration 270 nM, RXRa partner concentration 90 nM)
Outline: (§1)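 The probes on custom Agilent 4×180K protein-binding microarrays were double-stranded, with 34-nt variable regions bearing direct-repeat seeds, single-nucleotide variants, half-site ablations and random human genomic background sequences. Incubation lasted 1 h with ligand-free nuclear receptor dimers in PBS pH 7.4, 2% milk, 0.02% Triton X-100, 1 mM DTT, 0.2 mg/mL BSA and 0.4 mg/ml salmon testes DNA. Antibodies against each partner (one per run) detected bound dimers, and fluorescence scans were regression-normalized. Binding z-scores take the random background probes as reference.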

[2] = test system: PPARg:RXRa IVT, anti-PPARg (NR concentration 270 nM, RXRa partner concentration 90 nM)
Outline: as §1

[3] = test system: PPARg DBDmut:RXRa IVT, anti-PPARg (DBD mutation: PPARg1 K132A/R137A, NR concentration 270 nM, RXRa partner concentration 90 nM)
Outline: as §1

[4] = test system: PPARg DBDmut IVT, anti-PPARg (DBD mutation: PPARg1 K132A/R137A, NR concentration 270 nM)
Outline: as §1

[5] = test system: PPARg homodimer (NR concentration 180 nM)
Outline: as §1

[6] = test system: PXR:RXRa (NR concentration 270 nM, RXRa partner concentration 90 nM)
Outline: as §1

[7] = test system: PXR homodimer (NR concentration 270 nM)
Outline: as §1

[8] = test system: RARa:RXR (NR concentration 270 nM, RXRa partner concentration 90 nM)
Outline: as §1

[9] = test system: RARa homodimer (NR concentration 270 nM)
Outline: as §1

[10] = test system: RARb:RXRa (NR concentration 270 nM, RXRa partner concentration 90 nM)
Outline: as §1

Sequence	PBM binding z-score [1]	PBM binding z-score [2]	PBM binding z-score [3]	PBM binding z-score [4]	PBM binding z-score [5]	PBM binding z-score [6]	PBM binding z-score [7]	PBM binding z-score [8]	PBM binding z-score [9]	PBM binding z-score [10]
CCTTACGGGTCACGAGGTTAAAGCACGACGAGCG	3.53	5.39	0.774	0.583	4.94	4.93	0.408	6.28	1.03	4.76
ATCTCTAGGTAACAGGTTCAGTGAAAGAGAGGAC	3.85	3.15	1.83	1.35	1.4	0.871	1.43	0.854	0.973	0.893
CAAACTAGGTCACAGAAGTCAAAGTCCGTGCGTA	8.28	9.03	4.57	2.37	2.34	2.34	0.405	3.34	0.949	4.35
TAGCCTAGGTCATGCGGGCCAGTATGGTGTCGGC	1.73	2.9	-0.0668	-0.181	0.816	1.42	-0.582	2.52	-0.311	3.65
AATACAGGGTCATCGTAGTCCAGAGTACGCACAG	2.79	5.02	1.99	2.18	2.87	5.53	1.22	5.21	0.827	4.73
CCTGACGGGTCAAGGTTATAGCACGGGTGGTACG	0.0106	1.52	-0.561	-0.647	1.94	2.74	0.233	3.65	0.717	3.78
AACTCTAGGTAAAGTTCAGTGAAAGATCGATAGA	2.44	2.21	0.224	0.266	0.953	1.71	1.53	1.14	0.544	2.73
CATACTAGGTCACCGGAAGGTCAAAGTCCGCATG	7.07	8.03	4.35	1.99	7.45	5.88	2.1	7.25	2.75	5.21
ACTAGCAGGCCAAGTTTGGGTCACACAAACAAAG	0.756	1.65	0.166	-0.339	0.789	1.07	-0.0733	1.95	-0.318	1.91
CGAACTAGGTCAGAAGAGGACAGTGAAGGATGAT	7.13	7.32	3.38	1.51	1.15	2.5	-0.0219	2.42	0.202	3.05
CCTACTGGGCCAAAAAGGTCATTGACGCCGATAA	3.85	3.99	-0.855	-0.422	2.91	4.65	2.1	5.01	1.28	3.72
GCAGACTGGTGAAACGCAGGTAACTCAGGGTGGC	-0.965	-0.728	-0.431	-1.07	-1.3	-0.855	-0.855	-0.718	-1.39	-0.689
ATCTCTAGGTAAAGATAGTACAGTGAATGCAAAT	1.46	1.59	1.31	1.08	1.02	0.0817	0.418	0.0539	1.54	0.0238
CGGACGAGGGCATGAGTTGATAGCAAATGCCGAT	1.74	0.979	-0.792	-1.58	-0.164	0.528	0.00329	0.284	0.0592	2.03
ACTATTAGATGACTTAGGGCAACCGATACGACGC	0.577	0.319	1.54	1.42	1.03	-0.0258	0.554	0.143	1.38	0.885
CCTAGCAGCCCAGGGTCACTCAAGCATTTCGCTT	-0.614	0.169	-1.11	-1.49	1.2	2.56	0.192	3.27	0.00809	2.4
TCAGATAGGTAAACAGGTGAAAGTCCGTAAGTTA	2.93	2.15	0.778	0.465	0.969	0.684	0.401	1.05	1.15	0.891
TCTCGGAGGACACGTAGGTCAGAGCTTTCCAGAG	1.13	0.761	-0.418	-1.11	0.0512	0.765	-0.00599	0.992	-0.463	2.54
TCTAGCAGGCCAGAGGGTCACTTAAGAGGTACGG	0.598	0.688	-0.762	-0.435	0.442	1.35	-0.462	2.27	-0.441	2.19
CGAACGAGGGCATGAGATGATAGCAAATGCCGAT	2.91	1.69	0.746	-0.282	0.685	0.00253	-0.206	0.422	0.183	1.79
GCTGCTAGGTCAGCTGATGGTCAGCTAAAGCTCG	3.51	2.35	-1.32	-1.88	0.56	-0.015	-1.12	0.983	-1.22	3.57
TCTGCTAGGTCAGTGGGTCAGCTAACGAGCTGCC	4.42	5.76	0.364	-0.282	1.24	0.857	-0.958	2.11	-0.00938	3.77
CGTCCAAGGTCAGAGAGTTCAGTGAATGCCGAGT	2.97	2.07	-0.209	-1.29	2.85	6.75	14.2	4.08	1.32	4.78
TCTTGTAGATCAAAAGTTAAGAAAGCCGAAGCCT	1.79	0.791	1.09	0.787	-0.327	0.243	-0.268	0.155	-0.386	-0.12
